# Assay results as given in PubChem BioAssay (NCATS).
# “And” between values parts separate entries of the source, which are not always exact repeats. Equal entries are not always repeated. Results filed as inconclusive are left out. Unmarked numbers belong to inactive results. The source made the active and inactive calls. Unless noted, the call rests on the fitted dose curve; in most records, active means well fitted curve in the direction sought with a large enough effect; inconclusive means small, poorly fitted or top-dose-only effect, or another doubt; inactive means no such curve, though single readings can be large; an effect the other way counts as inactive or inconclusive.
# Assay: qHTS assay for small molecule agonists of the antioxidant response element (ARE) signaling pathway measured by Nrf2-dependant transcriptional activity - cell viability counter screen (AID 720653; active means well fitted curve in the direction sought with a large enough effect in the repeat runs; an effect the other way counts as inactive or inconclusive)
# Details: ARE-bla HepG2 viability, CellTiter-Glo ATP luminescence, 16 h; max response: stronger effect = lower value
# Method in brief: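 Cytotoxicity counter screen: intracellular ATP quantified by CellTiter-Glo luminescence in the same ARE-bla HepG2 plates, after 16 h compound exposure and a 2 h beta-lactamase substrate step.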
# On the % scale 0 is the no-effect control and ±100 the full control effect.
row,SMILES,max response [%]
1,CC(C)Nc1ccc(Nc2ccccc2)cc1,-21.1
2,C#CCN1CC(=O)N(COC(=O)C2C(C=C(C)C)C2(C)C)C1=O (centres undefined),2.56
3,COCC(C)N(C(=O)CCl)c1c(C)csc1C (centres undefined),-1.95
4,O=[N+]([O-])C(Br)(CO)CO,-12.6

# Assay: qHTS Assay for Identifying Gametocytocidal Compounds (AID 743244); further: potency means the concentration at half of the fitted maximal effect;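 on max response: actives lower the fluorescent signal which means gametocytes are killed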
# Details: P. falciparum 3D7 stage III-V gametocytes, alamarBlue, 72 h; max response: stronger effect = lower value
# Method in brief: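 P. falciparum 3D7 stage III–V gametocytes (20,000 cells/well) were exposed to compounds for 72 h at 37 °C, 5% CO2. AlamarBlue was then added for 24 h; decreased resorufin fluorescence (Ex 525/Em 598 nm) indicated loss of viability.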
SMILES,max response,Potency
Cc1ccccc1-n1c(C)nc2ccccc2c1=O,5.64% and -12.4%,
CCC1(C)CC(=O)NC(=O)C1,2.58%,
CC(=O)[C@H]1CC[C@H]2[C@@H]3CC[C@@H]4C[C@H](O)CC[C@]4(C)[C@H]3CC[C@]12C,-3.94%,
O=[N+]([O-])c1cc(I)c(O)c(I)c1,0.0812%,
Cc1cc(C)cc(C(=O)OC2C[C@H]3CC[C@@H](C2)N3C)c1 (some centres undefined),23%,
C[N+]1([O-])[C@@H]2CC(OC(=O)[C@H](CO)c3ccccc3)C[C@H]1[C@@H]1O[C@@H]12 (some centres undefined),4.15% and -13.5%,
COc1ccc2c3c1O[C@H]1C(=O)CC[C@H]4[C@@H](C2)N(C)CC[C@]314,13%,
CC(N)Cc1ccc(O)cc1 (centres undefined),1.03%,
O=C1OC2(c3cc(Br)c(O)cc3Oc3c2cc(Br)c(O)[c]3[Hg])c2ccccc21 (centres undefined),-1.46%,
CC(=O)OC1CN2CCC1CC2 (centres undefined),-0.102%,
CN1C2CCC1CC(OC(c1ccccc1)c1ccc(Cl)cc1)C2 (centres undefined),,17.8 µM (active)
CC(C)Nc1ccc(Nc2ccccc2)cc1,,10 µM (active)
CC(C)CCC(=O)O[C@H]1CC[C@H]2[C@@H]3CCC4=CC(=O)CC[C@]4(C)[C@H]3CC[C@]12C,13.7%,
CCC1(c2ccccc2)C(=O)NC(=O)N(C(=O)c2ccccc2)C1=O (centres undefined),-4.65%,
CN1[C@H]2CC[C@@H]1[C@@H](C(=O)O)[C@@H](OC(=O)c1ccccc1)C2,17.6% and -3.85%,
C[C@]12CC[C@H]3[C@@H](CCC4=C(O)C(=O)CC[C@@H]43)[C@@H]1CC[C@@H]2OC(=O)CCC1CCCC1,-3.51%,
CC[C@H]1[C@@H]2C[C@H]3[C@@H]4N(C)c5ccccc5[C@]45C[C@@H](C2[C@H]5O)N3[C@@H]1O (some centres undefined),7.56%,
C[C@]12C[C@H]3S[C@H]3C[C@@H]1CC[C@@H]1[C@@H]2CC[C@]2(C)[C@@H](O)CC[C@@H]12,1.49%,

SMILES,max response,Potency
CN1c2ccccc2C(NCCCCCCC(=O)O)c2ccc(Cl)cc2S1(=O)=O (centres undefined),-8.42%,
OC[C@@H](O)[C@H]1O[C@@H]2O[C@@H](C(Cl)(Cl)Cl)O[C@@H]2[C@H]1O,-7.25%,
Oc1cccc[c]1[Hg][Cl],,1.78 µM (active)
c1csc(C2(N3CCCCC3)CCCCC2)c1,-3.82%,
CN(C)[C@H](Cc1ccccc1)c1ccccc1,-4.16%,
CCC(=O)O[C@@](Cc1ccccc1)(c1ccccc1)[C@@H](C)CN(C)C,5.87%,
C#CCN1CC(=O)N(COC(=O)C2C(C=C(C)C)C2(C)C)C1=O (centres undefined),21.2%,
CC(=O)OO,-9.86%,
O=C1C[C@@H]2OCC=C3CN4CC[C@]56c7ccccc7N1[C@H]5[C@H]2[C@H]3C[C@H]46 (tested in a mixture with another compound),12.7% and 17.6%,
S=C(S)N1CCNCC1,-5.89%,
CC1(C)[C@H](C=C(Cl)Cl)[C@H]1C(=O)OCc1c(F)c(F)cc(F)c1F,0.31%,
CC(=O)OCC(=O)[C@H]1CC[C@H]2[C@@H]3CC[C@H]4C[C@H](O)CC[C@]4(C)[C@H]3C(=O)C[C@]12C,11.4%,
CC(=O)O[C@H]1C[C@H](O[C@H]2[C@@H](O)C[C@H](O[C@H]3[C@@H](O)C[C@H](O[C@H]4CC[C@@]5(C)[C@H](CC[C@@H]6[C@@H]5C[C@@H](O)[C@]5(C)[C@@H](C7=CC(=O)OC7)CC[C@]65O)C4)O[C@@H]3C)O[C@@H]2C)O[C@H](C)[C@H]1O[C@@H]1O[C@H](CO)[C@@H](O)[C@H](O)[C@H]1O,-19.5%,
O=C(CS(=O)C(c1ccccc1)c1ccccc1)NO (centres undefined),-0.968%,
CN(C)[C@@H]1C(=O)C(C(N)=O)=C(O)[C@@]2(O)C(=O)C3=C(O)c4c(O)ccc(Cl)c4[C@@](C)(O)[C@H]3C[C@@H]12,3.58%,
CC(Cc1ccccc1)NC=O (centres undefined),-3.98%,
O=C(NC(=O)c1c(F)cccc1F)Nc1ccc(Cl)c(Oc2ncc(C(F)(F)F)cc2Cl)c1,-9.15%,
